Data published in PubChem BioAssay AID1209 (Sanford-Burnham Center for Chemical Genomics, 2008).
About 810 (0.43%) of roughly 190,000 compounds were called active. This excerpt belongs to a sample that is enriched for actives. Values without a mark were called inactive. Rule as the data show it: active = inhibition above about 50%; inactive = the rest.

Biological target: Mannose-6-phosphate isomerase (Homo sapiens) (UniProt P34949)
Experiment: MPI enzyme activity inhibition – biochemical, fluorescence intensity, coupled assay, primary screen (AID 1209);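 also: plate controls were DMSO vehicle for no effect and wells lacking substrate for full effect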
Details: purified PMI enzyme, at 20 µM, hits give high values

Mannose-6-phosphate isomerase (Homo sapiens), sequence (P34949 whole entry, looked up): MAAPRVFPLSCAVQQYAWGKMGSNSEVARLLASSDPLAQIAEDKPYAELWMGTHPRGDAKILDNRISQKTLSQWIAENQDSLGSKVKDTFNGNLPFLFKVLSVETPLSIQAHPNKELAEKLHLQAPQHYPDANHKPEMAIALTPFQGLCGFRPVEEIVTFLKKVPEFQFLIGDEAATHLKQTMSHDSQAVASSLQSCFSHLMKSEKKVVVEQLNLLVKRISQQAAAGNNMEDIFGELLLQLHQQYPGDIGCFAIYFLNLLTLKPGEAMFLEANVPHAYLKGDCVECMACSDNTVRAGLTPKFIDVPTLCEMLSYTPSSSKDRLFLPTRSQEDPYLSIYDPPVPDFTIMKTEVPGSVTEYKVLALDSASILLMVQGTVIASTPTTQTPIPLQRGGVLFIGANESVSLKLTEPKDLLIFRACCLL

Row | SMILES | inhibition
1 | CCC(=O)NC(=S)Nc1ccc(NC(=O)COc2ccccc2)cc1 | 10.1%
2 | O=Cc1cn(CCC(=O)O)nc1-c1cccc(Br)c1 | -4.6%
3 | Cc1ccc(C(c2nnnn2C(C)(C)C)N2CCC(C)CC2)cc1 (centres undefined) | -7.6%
4 | Cn1c(=O)c2c(ncn2CC(=O)Nc2cccc(S(=O)(=O)Nc3ccccc3F)c2)n(C)c1=O | 25.8%
5 | COc1ccccc1NS(=O)(=O)c1cc(NC(=O)c2ccc(=O)[nH]c2)ccc1N1CCOCC1 | 0.7%
6 | C#CCNc1cc(-c2ccccc2)nc2ncnn12 | -2.5%
7 | CNC(=O)NCC12CC3CC(CC(C3)C1)C2 | 0%
8 | O=C(Nc1ccc(N=Nc2ccccc2)cc1)c1ccccc1Cl | 2.6%
9 | O=C(O)/C=C/c1ccc(O)c(O)c1 | 56.4% (active)
10 | COC(=O)c1ccc(-c2nc(O)c3cnccn23)cc1 | -13.6%
11 | COc1ccc(OC)c(C2CC(=O)N3CN(c4ccccc4F)CSC3=C2C#N)c1 (centres undefined) | 57.3% (active)
12 | CCOc1ccccc1C(=O)Nc1cc(Cl)ccc1O | 14.5%
13 | Cc1cccc(-n2c(=O)c3c4c(sc3n3c(=S)[nH]nc23)CCC4)c1 | -0.7%
14 | COc1ccc(-c2nc(SC(CC(=O)NCCN3CCOCC3)c3cccs3)n[nH]2)cc1 (centres undefined) | 2.7%
15 | CCOC(=O)Cc1csc(NC(=O)CC)n1 | -9.9%
16 | CCSC1=NC2(CCCCC2)Nc2sc3c(c21)CCCC3 | -35%
17 | O=C(NCc1cccnc1)NC1(C(F)(F)F)Oc2ccc(Cl)cc2O1 (centres undefined) | 22.4%
18 | N#Cc1c(NCCN)nc(NCc2ccccc2)c2c1CCN(Cc1ccccc1)C2 | 17.8%
19 | CCOC(=O)c1sc(/N=C/c2ccc(O)cc2O)cc1C | 28.9%
20 | Cc1ccc(Cn2c(C(=O)O)cc3sccc32)cc1 | -7.2%
21 | CC1CCN(c2ccc(NC(=O)Cc3ccccc3)cc2)CC1 | 13.5%
22 | CCOC(=O)N1CCN(Cc2ccc(F)cc2F)CC1 | -1.3%
23 | FC(F)(F)c1cccc(OCCOCCn2cncn2)c1 | 3.9%
24 | CCOC(=O)N1CCN(Cc2cc(Cl)c3cccnc3c2O)CC1 | 54.9% (active)
25 | Nc1ccc(Cc2ccc(N)c(O)c2)cc1O | 5.5%
26 | Cc1[nH]n(-c2ccccc2)c(=S)c1C=NCCCN=Cc1c(C)[nH]n(-c2ccccc2)c1=S | -3.9%
27 | CCn1c(SCC(=O)N/N=C/c2ccc(OC)c(OC)c2)nc2ccccc21 | 8.4%
28 | O=C(CC(=O)c1cc(Cl)ccc1O)c1ccccc1 | 59.9% (active)
29 | Cc1ccc2nc(-c3cccnc3SCC(=O)N3c4ccccc4CC3C)[nH]c2c1 (centres undefined) | 9.6%
